Laboratory results published in PubChem BioAssay AID485290 (National Center for Advancing Translational Sciences (NCATS), 2010).
Where “and” joins values, the source holds several entries; their conditions need not be identical. Equal entries are not always repeated. In all, about 350,000 compounds went through this assay and about 990 (0.28%) were called active. Inconclusive results (about 2%) are left out. Calls come from the whole dose curve; as a rule, active = well fitted inhibition curve with a large enough effect; inconclusive = small, poorly fitted or top-dose-only effect; inactive = no such curve, though single readings can be large or run the other way. The entries come from a sample that favours actives as a whole. Where a structure was tested more than once in an assay, its records may differ in their call.

molecular target: Tyrosyl-DNA phosphodiesterase 1 (Homo sapiens) (UniProt Q9NUW8); test: qHTS Assay for Inhibitors of Tyrosyl-DNA Phosphodiesterase (TDP1); settings: recombinant TDP1, AlphaScreen DNA substrate cleavage; series mostly up to 130 µM; activity change, negative = inhibition: at the top concentration; note: nearly all actives have a fitted effect of over 40% in size
Source text: NIH Molecular Libraries Probe Production Network [MLPCN]
NIH Chemical Genomics Center [NCGC]
Assay Provider: Yves Pommier and Christophe Marchand, National Cancer Institute
Assay Title: qHTS Assay for Inhibitors of Tyrosyl-DNA Phosphodiesterase (TDP1); note: nearly all actives have a fitted effect of over 40% in size
Human tyrosyl-DNA phosphodiesterase I (Tdp1) is a rational anticancer target because this enzyme is involved in the repair of DNA lesions created by the trapping of human DNA topoisomerase I (Top1) following treatment by anticancer agents such as camptothecins. Recombinant Tdp1 was expressed and purified from E. coli in the laboratory (Anthony et al, Nucleic Acids Research, 2007, Vol. 35, 4474-4484). A Tdp1 DNA substrate bearing a 5' biotin and a 3' phospho-tyrosine was obtained by custom synthesis. This oligonucleotidic DNA substrate was subsequently coupled to a fluorescein isothiocyanate (FITC) group via the free amino group present on the phospho-tyrosine. Tdp1 was screened against the NCGC small molecule library using the AlphaScreen (AS) detection method in which a streptavidin donor AS bead is bound at the 5' end and an anti-FITC AS acceptor bead is bound at the 3' end of the DNA oligonucleotidic substrate. In the presence of Tdp1, the enzyme cleaves the tyrosine-FITC group, leaving a 3' end phosphate on the DNA substrate. This cleavage reaction results in a loss of signal in AS.
[1] 3 ul of buffer is dispensed in columns 3 & 4 as negative control (no enzyme and maximum signal),
[2] 3 ul of enzyme (1 nM final) is dispensed in columns 1,2, 5-48,
[3] 1 ul of substrate (15 nM final) is dispensed throughout the plate,
[4] 1 ul of AS donor/acceptor bead mix (10 ug/ml final) is dispensed throughout the plate
3 ul of Tdp1 enzyme is dispensed to 1536-well Kalypsys black solid bottom plates. Compounds and controls (23 nl) are transferred via Kalypsys Pin Tool. The plates are incubated for 15 min at room temperature, and then 1 ul of substrate is added to start the reaction. After 5 min incubation at room temperature, 1 ul of AS donor/acceptor bead mix is added and the plates are further incubated for 10 min at room temperature. The detection is then performed on a PerkinElmer Envision reader.
% is set by controls: 0 for no effect and ±100 for the full control effect; potency is the fitted concentration of half-maximal effect.

Chain of Tyrosyl-DNA phosphodiesterase 1 (Homo sapiens) (Q9NUW8 whole entry, looked up): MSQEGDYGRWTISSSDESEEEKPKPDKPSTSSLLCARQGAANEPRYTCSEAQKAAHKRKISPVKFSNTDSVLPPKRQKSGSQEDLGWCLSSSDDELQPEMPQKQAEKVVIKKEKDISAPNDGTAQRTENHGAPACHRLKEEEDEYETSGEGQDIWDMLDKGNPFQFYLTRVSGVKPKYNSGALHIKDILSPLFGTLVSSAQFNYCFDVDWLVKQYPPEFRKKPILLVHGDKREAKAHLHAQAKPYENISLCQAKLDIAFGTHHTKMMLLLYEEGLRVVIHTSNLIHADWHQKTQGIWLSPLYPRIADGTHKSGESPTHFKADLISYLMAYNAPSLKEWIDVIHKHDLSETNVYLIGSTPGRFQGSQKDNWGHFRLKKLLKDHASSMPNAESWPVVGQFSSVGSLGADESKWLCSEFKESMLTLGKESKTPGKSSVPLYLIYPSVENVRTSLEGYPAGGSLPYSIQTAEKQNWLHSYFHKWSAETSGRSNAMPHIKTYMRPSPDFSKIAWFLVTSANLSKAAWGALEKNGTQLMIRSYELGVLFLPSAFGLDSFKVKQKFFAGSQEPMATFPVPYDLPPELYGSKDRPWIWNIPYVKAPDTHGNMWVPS

Compound | Potency | activity change, negative = inhibition
S=P(c1ccccc1)(c1ccccc1)c1c(-c2ccccc2)[nH]c2ccccc12 | – | 1.74% (inactive)
Cc1cccc2c3c(ccc12)C1=C(C(=O)C3=O)C(C)CO1 (stereo not given) | – | 22.4% (inactive)
Nc1ccc(-c2ccc(N)c(N)c2)cc1N | – | 19.3% (inactive)
C=CC#N | – | -7.61% (inactive)
CCN(CC)c1nc(C)cc(OP(=S)(OC)OC)n1 | – | 8.2% (inactive)
CC(C)Nc1nc(Cl)nc(NC(C)C)n1 | inactive and 28.2 µM (active) | –
O=C1CCc2cccc3c2N1CC3 | – | 4.92% (inactive)
C[C@@H]1C[C@H]2CC[C@H](O2)[C@H](C)C(=O)O[C@@H](C)C[C@@H]2CC[C@@H](O2)[C@@H](C)C(=O)O[C@H](C)C[C@H]2CC[C@H](O2)[C@H](C)C(=O)O[C@@H](C)C[C@@H]2CC[C@@H](O2)[C@@H](C)C(=O)O1 | – | 8.2% (inactive)
CCCCC/C=C\C/C=C\C/C=C\C/C=C\CCCCCC(=O)NCCO | inactive and 39.8 µM (active) | –
CC(=O)CC(C)C | – | 15.5% (inactive)
CN1[C@H]2CC(OC(=O)[C@@H](CO)c3ccccc3)C[C@H]1[C@H]1O[C@H]12 (stereo not given in full) | – | 5.13% [at 21 µM] (inactive)
CCCCCCCCCCCCN=C(N)N | – | 0.984% (inactive)
CC(C)(O/N=C(\C(=O)N[C@@H]1C(=O)N2C(C(=O)[O-])=C(C[n+]3ccccc3)CS[C@@H]12)c1csc(N)n1)C(=O)O | 12.6 µM (active) | –
O=NO | inactive | –
CN(C)C[C@H]1CCCC[C@]1(O)c1cccc(O)c1 | – | -0.328% (inactive)
CC(=O)[O][Sn]([c]1ccccc1)([c]1ccccc1)[c]1ccccc1 | – | 6.23% (inactive)
O=C(O)c1cc[c]([Sb](=[O])([OH])[OH])cc1[N+](=O)[O-] | 1.58 µM (active) | –
CC(CCC(=O)O)C1CCC2C3C(O)C[C@@H]4CC(O)CC[C@@]4(C)C3CC[C@@]12C (stereo not given in full) | inactive | –
CCC(CCC(C)C1CCC2C3CC=C4CC(O)CC[C@@]4(C)C3CC[C@@]12C)C(C)C (stereo not given in full) | – | 5.38% (inactive)
CCCCC/C=C\C/C=C\C/C=C\CCCCCCC(=O)NCCO | inactive | –
